Results as given in PubChem BioAssay AID504690 (Sanford-Burnham Center for Chemical Genomics, 2011).
Screen size: about 350,000 compounds; about 2,700 (0.77%) were called active.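 The calls were made as follows: active = inhibition reaching at least a set limit at 20 µM in the primary screen (cut at about 59% in these data); inactive = the rest.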 The entries come from a sample that favours actives as a whole.

Tested on: glucose-6-phosphate dehydrogenase-6-phosphogluconolactonase (Plasmodium falciparum 3D7)
Assay: PfG6PD enzyme inhibitors, primary screen, biochemical, fluorescence intensity, uHTS (AID 504690);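 also: 0% = DMSO wells with substrate and 100% = DMSO wells lacking glucose-6-phosphate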
Conditions: PfGluPho enzyme, NADPH resazurin-diaphorase fluorescence; at 20 µM; stronger effect = higher value

| SMILES | inhibition |
| --- | --- |
| COc1ccc(CC(=O)NCC(=O)N/N=C/c2cc(Br)ccc2OC)cc1 | 99.2% (active) |
| CC(C)C(c1nnnn1C1CCCCC1)N1CCN(C(=O)c2ccco2)CC1 (stereo unspecified) | -12.7% (inactive) |
| COc1ccc(C(=O)Nc2cc(C)c(NC(=O)c3ccccc3OC)cn2)cc1 | 79.1% (active) |
| O=c1oc2ccccc2cc1-c1cn(-c2ccccc2)c(=S)[nH]1 | 64% (active) |
| Cc1cccc(C(=O)OC(C)C(=O)NC2CCCc3ccccc32)c1O (stereo unspecified) | -19.6% (inactive) |
| COc1cccc(NC(=O)Nc2ccc(F)cc2)c1 | 30.6% (inactive) |
| COc1cccc(C(=O)Nc2nnc(S(=O)(=O)N(C)c3ccccc3)s2)c1 | 96.6% (active) |
| CC(=O)c1cccc(NC(=O)COc2ccc(S(=O)(=O)N3CCOCC3)cc2)c1 | 3.48% (inactive) |
| COc1ccc(-c2nnc(-c3ccc4ccccc4c3)o2)cc1 | 15.1% (inactive) |
| Cc1ccc(CSc2ccc(S(=O)(=O)N3CCCCC3)cn2)cc1 | 10.9% (inactive) |
| C#CCOCCOCCOCCNc1nc(N2CCN(C(=O)Cn3cc(CCO)nn3)CC2)nc(N2CCN(C(=O)[C@H](CCCCN)n3cc(CCCC)nn3)CC2)n1 | 6.73% (inactive) |
| CC[C@]12c3[nH]c4cc(CCC(=O)N(C)C)ccc4c3CCN1C(=O)[C@@H](CC(=O)NCC13CC4CC(CC(C4)C1)C3)C[C@@H]2C(=O)N1CCN(C(=O)C2CC2)CC1 | 0.29% (inactive) |
| Cc1ccc(NCc2n[nH]c(=S)n2-c2ccccc2)cc1Cl | 17.7% (inactive) |
| Cc1ccc(S(=O)(=O)N2CCN(C(=O)CSc3cc(C)ccc3C)CC2)c(C)c1 | 13.7% (inactive) |
| COc1ccccc1OCCC(=O)OCC(=O)NCc1ccccc1 | 9.79% (inactive) |
| Cc1ccc(S(=O)(=O)N2CCCCC2)cc1C(=O)N1CCN(CCO)CC1 | -1.65% (inactive) |
| Cc1cccc(-n2c(N)c(C(=O)N3CCN(C)CC3)sc2=S)c1 | 79.6% (active) |
| CCOc1[nH]n(-c2ccc(Cl)cc2)c(=O)c1C=Nc1ccc(O)cc1 | -1.23% (inactive) |
| Cc1cc(Nc2ccc(Br)cc2)nc2ccccc12 | 86.8% (active) |
| CCc1ccc2[nH]c(=O)c(Cc3ccccc3)c(O)c2c1 | -9.56% (inactive) |
| CC1CN(C(=S)Nc2ccc(S(N)(=O)=O)cc2)CC(C)O1 (stereo unspecified) | 13.9% (inactive) |
| CC(=O)Nc1ccc(CC#N)cc1 | -8.66% (inactive) |
| CCOC(=O)c1c(C)nn(-c2ncccc2NC(=O)CCC(=O)O)c1C | -27.7% (inactive) |

| SMILES | inhibition |
| --- | --- |
| COCCNC(=O)Nc1ccc2nc(-c3ccco3)c(-c3ccco3)nc2c1 | 66.8% (active) |
| O=C(NC1CCCC1)C(c1ccc(Cl)cc1)N(C(=O)c1csnn1)C1CC1 (stereo unspecified) | -0.62% (inactive) |
| O=C(CCN1CCCCC1)N=Nc1c(O)[nH]c2ccccc12 | 6.66% (inactive) |
| CCOC(=O)C1=C(C)c2ccccc2OC1C(=O)OCC (stereo unspecified) | 4.58% (inactive) |
| COc1ccc(-c2cc(C)nc3nc(N)nn23)cc1 | -2.23% (inactive) |
| O=c1[nH]c2ccccc2n2c(-c3ccccc3)nnc12 | 102% (active) |
| Cn1cnnc1SCC(=O)Nc1ccc(N2CCOCC2)cc1 | 7.84% (inactive) |
| CCc1cccc(C)c1NC(=O)COC(=O)CNC(=O)c1cccs1 | 4.68% (inactive) |
| Cc1ccccc1OCC(=O)Nc1nnc(S(=O)(=O)N2CCCC2)s1 | -10.3% (inactive) |
| O=S(=O)(NC1CC1)c1ccc(F)c(F)c1 | 1.75% (inactive) |
| COc1ccc(S(=O)(=O)NCc2cccnc2)cc1NC(=O)c1ccc(C)cc1 | -3.1% (inactive) |
| COc1cccc(NC(=O)COC(=O)/C=C/c2ccco2)c1 | 17.7% (inactive) |
| CCOC(=O)[C@@H]1[C@H]2COc3ccc(Br)cc3[C@H]2N2C(=O)N(c3ccc(Cl)cc3)C(=O)[C@@]12C | 9.82% (inactive) |
| Cc1cccc(NC(=O)c2cccc(S(=O)(=O)N3CCCC3)c2)n1 | -1.18% (inactive) |
| Cc1cccc(C)c1NC(=O)c1ccc(CN2CCc3ccccc3C2)cc1 | 4.01% (inactive) |
| CCOC(=O)C1CCN(Cc2c(C(=O)N3CCOCC3)nc3c(C)cccn23)CC1 | -12.6% (inactive) |
| CCc1cccc(C)c1N1C(=O)CN(Cc2ccccc2)C1=S | 8.09% (inactive) |
| COc1ccc(-n2c(C)cc(C(=O)COC(=O)c3cc(OC)c(OC)cc3NC(=O)c3cccs3)c2C)cc1 | -6.02% (inactive) |
| O=Cc1cn(-c2ccccc2)nc1-c1ccccn1 | -1.58% (inactive) |
| CN(CC(=O)Nc1cccc2c1CCCC2)S(=O)(=O)c1ccc(Cl)cc1 | 6.22% (inactive) |
| CCC(=C/c1sc2ccc3ccccc3c2[n+]1C)/C=C1\Sc2ccc3ccccc3c2N1C | 113% (active) |
| Cc1nc2ccc(NC(=O)c3cccc(S(=O)(=O)N4CCOCC4)c3)cc2s1 | 19.6% (inactive) |
| C=CCNC(=O)c1sc(SC)cc1-c1ccc(Cl)cc1 | 9.14% (inactive) |

| SMILES | inhibition |
| --- | --- |
| COc1ccc(Cl)cc1-n1c(=S)sc2c(=O)n(-c3ccc(F)cc3)c(SCC(=O)O)nc21 | 86.6% (active) |
| CS(=O)(=O)Nc1cccc(-c2cn3ccccc3n2)c1 | -10.9% (inactive) |
| O=C(NCC1CCCO1)c1cc2c(s1)CCCC2 (stereo unspecified) | 14% (inactive) |
| COC(=O)c1ccc(N2CCOCC2)c(NC(=O)c2ccc3c(c2)OCCO3)c1 | 9.1% (inactive) |
| N=c1n(Cc2ccc(Cl)cc2)c2ccccc2n1CC(O)c1ccco1 (stereo unspecified) | 8.27% (inactive) |
| N#Cc1cnn2cc(CCN3CCOCC3)c(-c3ccc(F)cc3)nc12 | -4.2% (inactive) |
| CCOC(=O)c1cccc(NC(=O)CCn2nnc3ccccc32)c1 | -9.98% (inactive) |
| O=C(c1[nH]ncc1-c1ccc(Cl)cc1)C1CO1 (stereo unspecified) | 2.19% (inactive) |
| CCCCCN(C(=O)CCC(=O)OCC(=O)NCc1ccc(OC)cc1)c1c(N)n(CCCC)c(=O)[nH]c1=O | 6.98% (inactive) |
| Cc1nc(N2CCOCC2)sc1C(=O)NN | 61.7% (active) |
| CN(C)c1ccc(-c2nnc(-c3cccnc3)o2)cc1 | 3.13% (inactive) |
| C[C@@H]1CN([C@@H](C)CO)S(=O)(=O)c2ccc(-c3ccc(C(=O)N(C)C)cc3)cc2O[C@@H]1CN(C)Cc1ccccc1C(=O)O | 1.43% (inactive) |
| Cc1ccc(-n2nc(-c3ccco3)cc2C(=O)NCc2cccnc2)cc1 | 38.2% (inactive) |
| CCc1ccc(NC(=O)C(=O)NNC(=O)c2cccs2)cc1 | -15.6% (inactive) |
| CN1CCN(NC(=O)c2ccc(S(=O)(=O)N3CCCCCC3)cc2)CC1 | 5.23% (inactive) |
| Cc1cccc(C)c1NC(=O)CNC(=O)c1c(C)nn(-c2ccccc2)c1C | -4.32% (inactive) |
| O=C(Cn1nc(C(=O)O)c2ccccc2c1=O)Nc1ccc(F)cc1 | -5.5% (inactive) |
| COc1cccc(N2CCN(c3ccc4nnc(CCC(=O)N5CCN(C)CC5)n4n3)CC2)c1 | 6.62% (inactive) |
| Cc1ccc(-n2ncc(C(=O)NC3CC3)c2C2CCN(C(=O)OC(C)(C)C)CC2)c(C)c1 | -21.1% (inactive) |
| CN(C)c1cccc(C(=O)N2CCC(n3nccc3NC(=O)C3CCOC3)CC2)c1 (stereo unspecified) | 3.81% (inactive) |
| CCOC(=O)Cn1c2c(c(-c3ccccc3OC)cc1=O)CCCC2 | 10.3% (inactive) |
| C#CCOCCOCCOCCNc1nc(N2CCN(C(=O)CCCCCCCCCCNC(=O)Cn3cc(CCCCCN)nn3)CC2)nc(N2CCN(C(=O)CCCCCCCCCCNC(=O)[C@H](CO)n3cc(CCCSC)nn3)CC2)n1 | 60% (active) |
| C=C(C)CNC(=S)N/N=C/c1ccccc1OCC(=O)O | 3.17% (inactive) |

| SMILES | inhibition |
| --- | --- |
| CCOC(=O)N1CCC(NC(=O)c2ccc3nc(N4CCOCC4)sc3c2)CC1 | -2.75% (inactive) |
| O=C1OC[C@@H]2CCCN2C(=O)[C@H](CC(=O)N(CCO)Cc2ccccc2)C/C=C\CC[C@@H]1Cc1ccc(F)cc1 | -6.25% (inactive) |
| CCOC(=O)N1CCN(C(=O)c2ccc3c(=O)n(CCc4ccc(OC)c(OC)c4)c(=O)[nH]c3c2)CC1 | 0.32% (inactive) |
| O=C(Nc1nc(-c2ccncc2)cs1)C1COc2ccccc2O1 (stereo unspecified) | 82.1% (active) |
| CC(C)(C)c1nnc(NC(=O)C2c3ccccc3Oc3ccccc32)s1 | 77.4% (active) |
| CCOc1ccccc1Nc1ccc2nonc2c1[N+](=O)[O-] | 77.2% (active) |
| O=C(COc1ccccc1)Nc1ccc(F)cc1 | -2.38% (inactive) |
| CC1(c2ccc3ccccc3c2)NC(=O)NC1=O (stereo unspecified) | 18.9% (inactive) |
| CC1CCN(c2nc3c(c(=O)[nH]c(=O)n3C)n2CCCc2ccccc2)CC1 | 12.8% (inactive) |
| COc1ccc(Nc2ncc(F)c(N3CCOCC3)n2)cc1 | -2.57% (inactive) |
| CC1CCCCC1NC(=O)CCS(=O)(=O)c1ccc2c(c1)NC(=O)CO2 (stereo unspecified) | 4.88% (inactive) |
| CCc1c(C)sc(NC(=O)c2cccs2)c1C(N)=O | 71% (active) |
| COc1cc(C=NNC(=O)c2cccnc2)ccc1OC(=O)c1ccccc1F | 0.22% (inactive) |
| O=C(Nc1ccc(S(=O)(=O)Nc2nccs2)cc1)c1cccc(S(=O)(=O)N2CCOCC2)c1 | -1.66% (inactive) |
| C/C(CC(=O)NC(C)c1ccccc1)=N\NC(N)=S (stereo unspecified) | 6.14% (inactive) |
| Cc1coc2c(O)cc3c(c12)OC1(N2CCCCC2)C(=O)NCCCC31 (stereo unspecified) | 101% (active) |
| Cc1ccc2oc(=O)ccc2c1 | -9.67% (inactive) |
| C=CCc1cccc(/C=N/NC(=O)COc2ccc(-n3cnnn3)cc2)c1O | -10.4% (inactive) |
| C=CCCC(=O)N1C[C@H]2CON(C)[C@H]2C[C@H]1c1cccc(Nc2ccccc2)c1 | 21.3% (inactive) |
| O=C1/C(=C\c2cccnc2)CN(Cc2ccccc2)C/C1=C\c1cccnc1 | 20.5% (inactive) |
| Fc1ccc(OCc2nn3c(Cn4nnc5ccccc54)nnc3s2)cc1 | 57.3% (inactive) |
| CC1(c2ccc3ccccc3c2)NC(=O)N(CC(N)=O)C1=O (stereo unspecified) | -14% (inactive) |
